# Screening results: PubChem BioAssay, National Center for Advancing Translational Sciences (NCATS)
# An excerpt weighted towards active compounds, which were near 0.33% of everything screened.
# IL-2 act = activates IL-2 in a cell-based reporter assay | AID 652025 | activation, % (series mostly up to about 46 µM) | actives 0.065% (n = 360,000) | IL-2 activation reporter assay, cell-based qHTS; stimulated with anti-CD3/CD4/CD28 beads; in transgenic mouse T cells; in the data active = activation above about 50%; inconclusive = mostly about 30% to 49%; also: 0% is about no effect
#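 Screening format: compound pinned onto unstimulated transgenic mouse T cells, 60 min incubation, then anti-CD3/anti-CD4/anti-CD28 bead stimulation for 18 hours at 37 degrees C, followed by EGFP and DsRed detection.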
# ASM inhibitor = inhibitors of human secretory acid sphingomyelinase; P17405; placental ASM, HMU-PC fluorogenic substrate, 60 min; Potency, µM (titrated, usually from 57.5 µM), for the others: at the top dose activity change, negative = inhibition, usual class: inhibitors; actives 0.006% (n = 340,000); AID 504937; also: potency is read from the fitted curve at half-maximal effect
#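 HMU-PC0 cleavage (9 uM final) by human placental ASM, 60 min at 37 °C following 10 min compound exposure at RT; stopped at pH 10, fluorescence Ex 386/Em 447 nm.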
# PKM2 act = PKM2 (human) enzyme activation. Potency, µM (highest dose often 57.5 µM), for inactives: at the highest dose activation, actives largely listed as activators. actives 0.34% (n = 260,000). purified PKM2, Kinase-Glo ATP luminescence, activation; response scale: 0% is enzyme alone, no compound. P14618; also: potency is read from the fitted curve at half-maximal effect; % is scaled to controls: 0 for no effect and ±100 for the full control effect; nearly all actives have a fitted effect of over 55% in size
# Target sequence (P14618 whole entry, looked up): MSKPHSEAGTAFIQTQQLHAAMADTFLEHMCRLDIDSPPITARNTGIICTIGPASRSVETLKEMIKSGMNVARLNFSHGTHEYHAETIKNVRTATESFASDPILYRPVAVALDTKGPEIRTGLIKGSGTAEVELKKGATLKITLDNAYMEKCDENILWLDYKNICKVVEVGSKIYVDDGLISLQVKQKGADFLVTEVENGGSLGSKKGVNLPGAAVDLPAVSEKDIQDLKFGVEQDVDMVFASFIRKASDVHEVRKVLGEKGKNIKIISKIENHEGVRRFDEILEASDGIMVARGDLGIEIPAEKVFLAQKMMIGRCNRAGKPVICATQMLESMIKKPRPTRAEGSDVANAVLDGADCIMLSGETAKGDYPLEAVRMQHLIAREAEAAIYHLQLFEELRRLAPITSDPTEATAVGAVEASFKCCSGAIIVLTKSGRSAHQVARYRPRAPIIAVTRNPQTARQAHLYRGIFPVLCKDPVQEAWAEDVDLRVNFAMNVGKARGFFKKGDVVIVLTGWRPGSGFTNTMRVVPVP
#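 ATP formation by purified human PK-M2, quantified via coupled luciferase luminescence after 1 h at room temperature with 0.1 mM ADP and 0.5 mM PEP final.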
# * = called active by the depositor; i = inactive; ? = inconclusive; . = no result shown. Unless noted, calls follow the shape of the dose curve; as a rule, active = well fitted curve in the direction sought with a large enough effect; inconclusive = small, poorly fitted or top-dose-only effect, or another doubt; inactive = no such curve, though single readings can be large; an effect the other way counts as inactive or inconclusive.
SMILES,IL-2 act,ASM inhibitor,PKM2 act
COc1ccc(Cl)cc1C(=O)NC(C)C,1,-3%,0%
CCOC(=O)c1cnc2ccccc2c1Nc1cccc(C(=O)O)c1,80*,-4%,3%
O=C1CC(c2ccco2)CC2=C1C(c1ccccc1)n1nc(C(F)(F)F)nc1N2 (centres undefined),3,248%,4.5µM*
Cc1cc(=O)oc2cc(OCC(=O)Nc3nnc(C(C)C)s3)ccc12,60*,235%,-12%
CC(=O)Nc1ccccc1NS(=O)(=O)c1ccccc1[N+](=O)[O-],0,0%,40µM*
Cn1c(CCC(=O)OCC(=O)NCc2ccc3c(c2)OCO3)nc(=O)c2ccccc21,0,1%,8%
O=c1oc2cc(OCc3ccc(F)cc3F)ccc2cc1-c1ccccn1,-2,i,-1%
CCOC(=O)/C=C1\NC(C)(C)Cc2cc(OC)c(OC)cc21,1,7%,0%
Cn1c(OCc2cccnc2)nc2c1c(=O)n(Cc1ccc(Br)cc1)c(=O)n2C,-1,-8%,20µM*
COc1ccc(N(C(=O)c2csnn2)C(C(=O)NC2CCCC2)c2cccs2)cc1 (centres undefined),1,-1%,.
Nc1nc(CN2CCN(Cc3ccc4c(c3)OCO4)CC2)nc(Nc2ccccc2)n1,-2,1%,8%
Cc1ccccc1/C=C/c1cc[n+](C)cc1,-1,18%,-11%
CCc1ccccc1NS(=O)(=O)c1cc2c(cc1C)n(C)c(=O)c(=O)n2C,-2,-1%,4µM*
C/C=C/C=C\C(=O)Nc1cccc(C2=NOC3(C2)C[C@H](C(N)=O)N(C(=O)/C=C/C)C3)c1 (some centres undefined),1,-7%,?
Cn1c(N)c(S(=O)(=O)c2ccc(Br)cc2)c2nc3ccccc3nc21,-2,i,25µM*
O=S(=O)(NCCOc1ccc(F)cc1)c1ccc2c(c1)OCCO2,0,-2%,9%
Cn1c(=O)c(=O)n(C)c2cc(S(=O)(=O)N3CCc4ccccc43)ccc21,-2,1%,2µM*
CCn1c(=O)n(CC)c2cc(S(=O)(=O)Nc3ccccc3C)c(C)cc21,0,-1%,?
Cc1cc(C)c(C#N)c(SCC(=O)Nc2nonc2N)n1,-1,2%,14µM*
Cc1ccc(Cn2ncc3c(N4CCCC4)ncnc32)cc1,0,1%,13µM*
COc1cccc(CNCc2ccc(OC)c3ccccc23)c1OC,-5,-4%,.
Cc1ccc(C(=O)Nn2cnnc2)cc1S(=O)(=O)N1CCOCC1,-3,5%,-1%
CCOC(=O)c1cnc2ccc(C(=O)OC)cc2c1Nc1cccc(C(=O)O)c1,0,3%,-33%
Cn1c(SCC(=O)Nc2ccccc2Cl)nnc1C1CC1,-6,2%,-2%
CN(c1ccccc1)S(=O)(=O)c1ccc(C(=O)NCc2ccco2)cc1,-4,4%,.
SMILES,IL-2 act,ASM inhibitor,PKM2 act
Cc1cccc(/C=C(\C#N)C(=O)Nc2ccccn2)c1,-2,10%,-1%
O=c1[nH]c2ccccc2nc1/C=C(\O)c1cccs1,148*,24%,-10%
COC(=O)CSC1=C(C#N)C(c2ccccc2)CC(=O)N1 (centres undefined),-1,2%,-3%
Cc1ccc(Nc2cc(C)nc3ncnn23)c(C)c1,1,-3%,-1%
S=c1[nH]cc(Cc2ccccc2)s1,-1,3%,0%
C(=Cc1c[nH]c2ccccc12)c1nccc2ccccc12,-1,52%,.
CCOc1cc(Br)c(/C=C2/C(=O)N(C)C(=S)N2CC(=O)OC)cc1OC,100*,-1%,1%
CCOCCCNS(=O)(=O)c1ccc2c(c1)oc(=O)n2CC(=O)OCC,-3,-1%,-9%
O=C(NCc1ccccc1Cl)C1CCN(S(=O)(=O)c2cccs2)CC1,0,15%,10µM*
O=C(CNS(=O)(=O)c1cccs1)N1CCN(c2ccccc2F)CC1,0,-4%,11%
COC(=O)c1c(N2C(=O)CC(Sc3ccccc3C(=O)O)C2=O)sc(C)c1C (centres undefined),-1,-1%,-10%
COc1ccc(NC(=O)COn2nnc3ccc(Cl)cc32)cc1OC,1,-1%,-20%
COc1ccc(NS(=O)(=O)c2cc(NC(=O)C3CC3)ccc2N2CCCCC2)cc1,1,-13%,6%
O=C(COC(=O)c1ccco1)Nc1cc(S(=O)(=O)N2CCOCC2)ccc1Cl,0,8%,.
Cc1[nH]n(-c2ccccc2)c(=O)c1C=Nc1ccc2[nH]c(=O)[nH]c2c1,52*,1%,-5%
c1ccc(CCNc2c3c(nc4ncnn24)CCC3)cc1,-2,-4%,25µM*
Cc1nnc2sc(SCc3cccc(Cl)c3)nn2c1=O,-3,-3%,?
Cc1ccc(-n2c(SCC(=O)NCc3ccco3)nc3nc4c(cc3c2=O)COC(C)(C)C4)cc1,1,-3%,14µM*
Cc1ccc(/C(N)=N/OC(=O)Cc2cccc3ccccc23)cc1,-2,-5%,25µM*
Cc1ccc(-c2csc3ncn(CC(=O)N4CCOCC4)c(=O)c23)cc1C,-1,-1%,-3%
COc1ccc(C(=O)N/N=C2\CCc3ccccc32)cc1OC,1,-1%,1%
COc1ccccc1N1CCN(C(=O)c2ccc3c(=O)n(Cc4ccco4)c(=S)[nH]c3c2)CC1,0,-2%,1.1µM*
C/C=C\C=C\C(=O)N1CC2(CC(c3cccc(NC(=O)COc4ccc(Cl)cc4)c3)=NO2)C[C@H]1C(N)=O (some centres undefined),0,-15%,16µM*
Cc1ccc(-n2ccc(=O)c(C(=O)Nc3ccc(S(=O)(=O)Nc4nccs4)cc3)n2)cc1,0,-2%,8%
COc1ccc(S(=O)(=O)N(C)c2ccc(C(=O)NCc3ccco3)cc2)cc1,0,0%,13µM*
SMILES,IL-2 act,ASM inhibitor,PKM2 act
O=C(CN1CCOCC1)Nc1ncc(Cc2ccccc2Cl)s1,0,1%,-24%
Cc1ccc(S(=O)(=O)Cn2nnnc2C(C(C)C)N2CCN(C(=O)c3ccco3)CC2)cc1 (centres undefined),1,2%,.
COc1ccc(-c2noc(CN(C)CCC3CCCCO3)n2)cc1 (centres undefined),-3,0%,6%
Cc1ccc(OCCn2c(C)c(/C=N/n3cnnc3)c3ccccc32)cc1,0,-8%,3%
COc1ccc(NC(=O)CN(C)C(=O)Cc2c[nH]c3ccccc23)cc1,0,-2%,.
C=CCn1c(SCC(=O)c2cccs2)nc2sc(C)c(C)c2c1=O,-2,-6%,4%
CSCCOC(=O)c1[nH]c2c(c1C)C(=O)CC(c1ccco1)C2 (centres undefined),-4,0%,22µM*
CCOc1ccc(CCNC(=O)c2cc(C)on2)cc1OCC,-2,4%,-4%
COc1ccc(-c2noc(CCC(=O)Nc3cccnc3)n2)cc1,0,4%,.
CCOC(=O)c1c(-c2cccs2)csc1NC(=O)COC(=O)c1c(C)noc1C,-2,-4%,14µM*
Cc1ccc(O)c(-c2[nH]ncc2C(=O)c2ccc(Cl)cc2)c1,0,-5%,.
CN(C)c1ccc(NC(N)=S)cc1,-4,12%,6%
COc1ccc(S(=O)(=O)NCc2c(-c3ccccc3)noc2C)c(OC)c1,0,-4%,28µM*
CCOc1ccc(C(=O)NC2CCN(C(=O)N3CCCC3)CC2)cc1,2,3%,-6%
Cc1cccc(N2CCN(S(=O)(=O)c3ccc4c(c3)OCCO4)CC2)c1C,0,2%,13%
